High-throughput results (PubChem)
KDM5B inhibitor = Primary screen for KDM5B Histone Demethylases FDH-coupled qHTS | Lysine-specific demethylase 5B (Homo sapiens), Q9UGL1 | KDM5B demethylase, FDH-coupled NADH fluorescence (FDH is formaldehyde dehydrogenase) | Potency, µM (highest dose often 57.7 µM), most hits filed as inhibitors | hit rate 2.6% among 220,000 | AID 1347165, 2019; active means well fitted inhibition curve with a large enough effect; further: 0% is about no effect; nearly all actives have a fitted effect of over 70% in size
Target sequence (Q9UGL1 whole entry, looked up): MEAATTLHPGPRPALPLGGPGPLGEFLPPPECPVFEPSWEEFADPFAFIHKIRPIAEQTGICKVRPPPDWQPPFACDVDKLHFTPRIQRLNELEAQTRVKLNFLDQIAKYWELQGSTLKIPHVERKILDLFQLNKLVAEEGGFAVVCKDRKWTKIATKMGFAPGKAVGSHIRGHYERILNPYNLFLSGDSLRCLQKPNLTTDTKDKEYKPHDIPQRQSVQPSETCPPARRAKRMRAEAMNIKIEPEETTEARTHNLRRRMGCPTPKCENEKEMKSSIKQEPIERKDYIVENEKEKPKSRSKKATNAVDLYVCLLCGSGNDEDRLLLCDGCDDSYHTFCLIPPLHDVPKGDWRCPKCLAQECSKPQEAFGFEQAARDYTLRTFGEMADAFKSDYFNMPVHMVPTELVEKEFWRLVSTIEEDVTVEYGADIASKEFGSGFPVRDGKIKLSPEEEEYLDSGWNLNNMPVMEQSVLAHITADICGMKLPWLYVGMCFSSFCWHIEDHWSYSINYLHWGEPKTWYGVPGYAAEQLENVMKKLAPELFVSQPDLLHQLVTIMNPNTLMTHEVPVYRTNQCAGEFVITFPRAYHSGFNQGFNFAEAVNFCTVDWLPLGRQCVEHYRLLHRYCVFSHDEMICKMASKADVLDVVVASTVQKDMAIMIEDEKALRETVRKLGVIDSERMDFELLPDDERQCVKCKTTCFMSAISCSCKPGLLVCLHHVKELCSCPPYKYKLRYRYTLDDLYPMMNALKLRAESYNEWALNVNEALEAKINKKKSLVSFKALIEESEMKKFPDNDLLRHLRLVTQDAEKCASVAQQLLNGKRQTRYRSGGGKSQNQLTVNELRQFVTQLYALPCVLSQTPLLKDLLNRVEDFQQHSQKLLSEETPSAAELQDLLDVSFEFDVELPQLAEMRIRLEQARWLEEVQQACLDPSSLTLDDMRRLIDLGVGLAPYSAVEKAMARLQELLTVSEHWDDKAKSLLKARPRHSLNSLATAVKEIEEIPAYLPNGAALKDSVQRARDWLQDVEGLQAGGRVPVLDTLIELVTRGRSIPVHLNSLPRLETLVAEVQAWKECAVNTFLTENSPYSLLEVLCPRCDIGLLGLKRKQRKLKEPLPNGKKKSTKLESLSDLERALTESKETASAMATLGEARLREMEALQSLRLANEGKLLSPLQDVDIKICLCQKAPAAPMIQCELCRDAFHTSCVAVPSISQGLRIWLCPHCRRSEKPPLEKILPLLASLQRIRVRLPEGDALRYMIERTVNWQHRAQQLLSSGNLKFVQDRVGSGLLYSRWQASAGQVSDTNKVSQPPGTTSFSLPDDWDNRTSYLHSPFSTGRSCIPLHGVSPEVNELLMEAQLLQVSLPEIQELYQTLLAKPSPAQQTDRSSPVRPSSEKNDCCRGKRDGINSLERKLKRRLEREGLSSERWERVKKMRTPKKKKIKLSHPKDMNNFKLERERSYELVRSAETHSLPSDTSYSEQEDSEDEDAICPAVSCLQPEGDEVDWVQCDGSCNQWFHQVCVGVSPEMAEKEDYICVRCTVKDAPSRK
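qHTS format, multiple compound concentrations. Buffer 50 mM HEPES pH 7.5/0.01% Tween-20; 200 nM KDM5BΔAP final; 10 min compound preincubation; substrate-mix levels 12.5 µM peptide, 25 µM α-KG, 0.25 mM NAD⁺; 30 min RT; ΔRFU.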
An asterisk follows results filed as active; i = inactive. The sample as a whole holds a higher share of hits than the screen did. Potency means the concentration at half of the fitted maximal effect.

SMILES | KDM5B inhibitor
C=CCNC(=O)c1cccc2c(C)nnn12 | 31.6µM*
CCOCCn1cc(C2CCN(S(=O)(=O)c3cccc(Cl)c3C)CC2)c2ccccc21 | 28.2µM*
NC(=O)c1cc(-c2cc(NCc3cccnc3)nc3[nH]ccc23)ccc1F | 25.1µM*
Cn1c(-c2ccccc2)c(C(=O)CSc2ncc(C(F)(F)F)cc2Cl)c2ccccc21 | i
COc1ccc(/C=C(\C#N)c2nc3ccccc3[nH]2)cc1I | i
O=C(NC1CCCC1)c1cccc2ncccc12 | i
C=CCNc1nc(C(=O)OCC(=O)NCc2cccc(OC)c2)cs1 | i
COc1ccc(-c2ccnc(N[C@H]3CO[C@H]4[C@@H]3OC[C@@H]4NC(=O)CC3(CC(=O)O)CCCC3)n2)cc1 | 28.2µM*
COc1ccc(C(=O)Oc2ccccc2Cl)c(OC)c1 | i
CC(Cc1cnccn1)NC(=O)c1csc2nc(-c3cccc(C(F)(F)F)c3)cn12 (stereo not given) | i
Cc1ccc(C2=NN(C(=O)CNc3ccc(C(=O)N(C)C)cc3)C(c3ccco3)C2)o1 (stereo not given) | i
Cc1cc(=O)[nH]c(-n2nc(C)cc2NC(=O)c2cc(Br)ccc2Cl)n1 | i
O=C(O)c1csc(-c2cnccn2)n1 | i
Cc1ccc([S+](=O)([O-])c2nnn3c2nc(NC2CC2)c2ccccc23)cc1C | i
Cc1c(-c2ccccc2)[nH]c2c(CNC(=O)c3ccc(=O)n(C)n3)cc(Cl)cc12 | i
COc1ccc(C(=O)NCCc2noc(-c3ccccc3)n2)cc1F | i
O=C(O)c1ccnc(-c2ccnc(NCCN3CCCCC3=O)n2)c1 | 22.4µM*
Fc1cc(Cl)c(OCc2noc(-c3ccsc3)n2)c(Cl)c1 | i
COc1cccc(Cl)c1-c1nccc2c(=O)cc(-c3ccccn3)oc12 | i
Cc1[nH]c2ccc(C(=O)N[C@H]3CCOC[C@H]3C3CCOCC3)cc2c1C | i
CCc1ccc(C(=O)NCc2ccnc(N3CCN(C)CC3)c2)o1 | i
NS(=O)(=O)c1ccc(CNC(=O)c2ccccn2)cc1 | i
OC1(CN2CCN(C/C=C/c3ccccc3)CC2)CNCCOC1 (stereo not given) | i
CSC(=S)NN=C1CCCC1 | i
O=C(NCCc1nccc(-c2ccccc2)n1)C1NCCc2[nH]cnc21 (stereo not given) | i
SMILES | KDM5B inhibitor
COc1ccc2nc(COc3ccccc3OC)[nH]c2c1 | i
CCNc1nc(SCC(=O)NC(=O)NC(C)C)nc2ccccc12 | i
CC(Cc1ccncc1)Nc1nccc(-c2cnn(-c3ccccc3)c2)n1 (stereo not given) | 31.6µM*
CCc1n[nH]c(CC2CCN(C(=O)c3ccccc3)CC2)n1 | 22.4µM*
CC(C)CC(NC/C=C/c1ccccc1)C(=O)O (stereo not given) | i
O=C1CC(c2ccccc2)N(C(=O)CNC(=O)c2ccccn2)CCCCCN1 (stereo not given) | 28.2µM*
COc1ccc(-c2nc3sc(CCNC(=O)c4cccc(C(F)(F)F)c4)c(C)n3n2)cc1 | i
C=CCC1(CO)CCCN(CC(=O)NCCc2ccc(Cl)cc2)C1 (stereo not given) | i
COc1cc(-c2onc(C)c2C(=O)NCc2cccc(F)c2F)cc(OC)c1OC | 31.6µM*
COc1ccc(-c2ccccc2NC(=O)C2CCCN(CC=C(C)C)C2)cc1 (stereo not given) | i
O=C(NC1CC1)C1c2ccccc2C(=O)N(C2CCCCC2)C12CCCCC2 (stereo not given) | i
Cc1ccsc1C(=O)NCc1ccc(Cl)cc1 | i
Cc1cnc(CC2CCN(C(=O)C3COc4ccccc4O3)CC2)n1Cc1ccc(F)cc1 (stereo not given) | i
O=C(NCc1cccs1)c1ccc(CN2C(=O)NC3(CCS(=O)(=O)CC3)C2=O)cc1 | i
COc1ccccc1C(=O)NCCC(=O)Nc1cccnc1 | i
CN1CCN(Cc2ccc(Nc3cnc4ccc(N5CCOCC5)nn34)cc2)CC1 | i
Cc1ccc(-c2csc3ncn(CC(=O)c4cc(C)n(C5CC5)c4C)c(=O)c23)s1 | i
Cc1ccc(NC(=O)N2CCc3c(c4ccccc4n3C)C2)cc1C | 31.6µM*
COc1ccc(-c2noc(C(=O)O)c2[C@@H](C)NC(=O)c2ccccc2)cc1 | i
CNC(=O)c1ccn2cncc2c1 | i
Cc1cc(C)cc(C2(CNC(=O)C3NCCc4[nH]cnc43)CCCC2)c1 (stereo not given) | i
Cc1nn(CC(=O)NCc2ccc(F)cc2F)c(=O)c2nc(-c3ccccc3)sc12 | 31.6µM*
COc1ccc(C(=O)/C=C/c2ccccc2OCC#N)c2ccccc12 | i
Cc1cnc(NC(=O)CCc2ncc(-c3ccccc3F)o2)s1 | i
CCOC(=O)C1CCC(CNC(=O)Nc2c(NC3CCCCC3)c3ccccc3oc2=O)CC1 (stereo not given) | i
SMILES | KDM5B inhibitor
Cc1nc2cc(NC(=O)C(C)Oc3ccc(F)cc3)ccc2o1 (stereo not given) | i
COc1ccc(NC(=O)CN(C)C(=O)c2ccc(-c3ccc(Cl)cc3)o2)cc1 | i
COCc1ccc2c(c1)c(OC(C)(C)C(=O)NCC(C)C)nn2Cc1cccnc1 | i
CCOC(=O)c1cc(S(=O)(=O)N(C)CC(=O)N2CCN(c3ccccc3F)CC2)cn1C | i
CC1CCC(NC(=O)CN2CCC(c3nc4ccccc4o3)CC2)CC1 (stereo not given) | i
O=C(Nc1cccc2cccnc12)NC1CCCCC1 | i
Cc1ccc(C(C)NC(=O)C2CCCO2)cc1 (stereo not given) | i
O=C(c1ccc2nccn2c1)N(Cc1c(F)cccc1Cl)C1CC1 | i
Cc1ccc(-c2nn3c(C(C)C)nnc3c3ccccc23)cc1S(N)(=O)=O | i
CC(C)CCNC(=O)C1(CCO)CCN(c2ncccn2)C1 (stereo not given) | 25.1µM*
CCc1noc(C)c1C(=O)OCC(=O)c1c[nH]c2c(CC)cccc12 | i
C#CCNC(=O)c1nc(-c2ccc(Cl)cc2)c2cnccn12 | 39.8µM*
Cc1cc(C(=O)COC(=O)c2ccco2)c(C)n1Cc1ccccc1 | i
Cc1nn(C)c(C)c1CC(=O)Nc1nc(-c2ccc(F)cc2)c(C)s1 | i
Cc1ccc(/C=C/C(=O)N(Cc2ccco2)Cc2ccco2)s1 | i
O=C(c1cccnc1)N1CCC(OC2CCN(Cc3cccnc3)CC2)CC1 | i
CCCOC(=O)c1c(NC(=O)c2nc3nc(C)cc(C(F)F)n3n2)sc2c1CCCC2 | i
CC(NC(=O)c1cc(=O)c2ccccc2o1)c1ccc(-c2ccccc2)cc1 (stereo not given) | i
